{"source": "paper PMC7862700", "about": "“An all-to-all approach to the identification of sequence-specific readers for epigenetic DNA modifications on cytosine”", "test_in_all_cases": "DAPPL (digital affinity profiling via proximity ligation, sequencing); 10 mM Tris-HCl pH 7.5, 50 mM NaCl, 1 mM DTT, 4% glycerol, room temperature, 30 min; GST-TFs on glutathione beads, 16-mer random dsDNA library, 0.1% formaldehyde crosslink after washing; high values mean tight binding", "details_in_all_cases": "protein: recombinant; tags: N-terminal GST; dsDNA, one strand shown", "key": {"[1]": {"molecular_target": "T1, ELK1 (Homo sapiens, UniProt P19419 1-428)", "T1 sequence": "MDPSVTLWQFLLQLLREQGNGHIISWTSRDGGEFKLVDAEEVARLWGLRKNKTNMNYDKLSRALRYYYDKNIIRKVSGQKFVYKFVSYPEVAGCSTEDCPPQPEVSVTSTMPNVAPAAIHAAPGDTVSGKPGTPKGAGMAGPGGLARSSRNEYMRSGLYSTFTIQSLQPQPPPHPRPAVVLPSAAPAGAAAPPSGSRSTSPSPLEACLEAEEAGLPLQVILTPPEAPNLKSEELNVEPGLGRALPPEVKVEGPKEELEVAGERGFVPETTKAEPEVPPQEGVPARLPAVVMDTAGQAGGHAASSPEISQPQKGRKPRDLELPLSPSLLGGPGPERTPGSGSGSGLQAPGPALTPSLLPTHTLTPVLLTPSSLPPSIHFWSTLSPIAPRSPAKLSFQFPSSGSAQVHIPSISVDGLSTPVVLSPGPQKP", "summary_of_the_method": "(§1)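 Sequencing on an Illumina NextSeq500 followed washing, crosslinking with 0.1% formaldehyde, proximity ligation (BsaI/T4 ligase, 1 h, 37 °C) and PCR amplification of pools that had been incubated for 30 min at room temperature with 200 nmole of a random double-stranded 16-mer DNA library in Tris/NaCl/DTT/glycerol buffer. Each pool held DNA-barcoded human transcription factors, expressed in yeast as GST fusions and captured on glutathione beads, plus a tag-only sample. Binding signal is a hexamer's read frequency for a factor divided by its frequency in the tag-only sample.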"}, "[2]": {"molecular_target": "T2, ERG (Homo sapiens, UniProt P11308 1-479)", "T2 sequence": "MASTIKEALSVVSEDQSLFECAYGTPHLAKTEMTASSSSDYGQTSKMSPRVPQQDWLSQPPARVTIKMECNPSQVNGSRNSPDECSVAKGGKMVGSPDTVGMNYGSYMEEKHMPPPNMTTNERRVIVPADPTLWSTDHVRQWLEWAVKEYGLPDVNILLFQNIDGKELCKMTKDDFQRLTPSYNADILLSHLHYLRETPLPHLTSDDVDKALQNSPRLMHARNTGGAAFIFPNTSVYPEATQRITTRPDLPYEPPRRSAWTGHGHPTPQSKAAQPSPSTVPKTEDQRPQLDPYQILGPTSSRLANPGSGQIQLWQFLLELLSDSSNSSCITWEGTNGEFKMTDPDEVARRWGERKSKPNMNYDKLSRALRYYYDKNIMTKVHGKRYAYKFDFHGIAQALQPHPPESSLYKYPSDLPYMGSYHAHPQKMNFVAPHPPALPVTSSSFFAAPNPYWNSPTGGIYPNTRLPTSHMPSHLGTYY", "summary_of_the_method": "as §1"}, "[3]": {"molecular_target": "ELF1 (Homo sapiens, UniProt P32519 1-619)", "sequence (P32519 whole entry)": "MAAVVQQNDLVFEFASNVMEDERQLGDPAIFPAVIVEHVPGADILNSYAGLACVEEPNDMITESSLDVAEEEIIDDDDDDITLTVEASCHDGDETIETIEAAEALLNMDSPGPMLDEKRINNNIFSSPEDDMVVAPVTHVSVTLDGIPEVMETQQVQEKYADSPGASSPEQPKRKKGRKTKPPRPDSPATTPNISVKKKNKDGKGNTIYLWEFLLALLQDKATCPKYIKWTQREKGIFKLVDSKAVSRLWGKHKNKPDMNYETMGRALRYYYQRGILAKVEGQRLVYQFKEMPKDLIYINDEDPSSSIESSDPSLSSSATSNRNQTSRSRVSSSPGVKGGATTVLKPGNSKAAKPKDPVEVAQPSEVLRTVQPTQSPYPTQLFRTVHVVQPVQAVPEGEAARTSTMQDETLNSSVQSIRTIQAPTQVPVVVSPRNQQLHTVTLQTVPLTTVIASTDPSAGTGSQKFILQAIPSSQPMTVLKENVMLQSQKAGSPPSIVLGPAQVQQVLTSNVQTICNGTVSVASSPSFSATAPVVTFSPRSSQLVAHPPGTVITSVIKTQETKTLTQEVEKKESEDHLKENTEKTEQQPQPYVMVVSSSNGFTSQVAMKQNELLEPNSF", "summary_of_the_method": "as §1"}, "[4]": {"molecular_target": "T3, EHF (Homo sapiens, UniProt Q9NZC4 1-300)", "T3 sequence": "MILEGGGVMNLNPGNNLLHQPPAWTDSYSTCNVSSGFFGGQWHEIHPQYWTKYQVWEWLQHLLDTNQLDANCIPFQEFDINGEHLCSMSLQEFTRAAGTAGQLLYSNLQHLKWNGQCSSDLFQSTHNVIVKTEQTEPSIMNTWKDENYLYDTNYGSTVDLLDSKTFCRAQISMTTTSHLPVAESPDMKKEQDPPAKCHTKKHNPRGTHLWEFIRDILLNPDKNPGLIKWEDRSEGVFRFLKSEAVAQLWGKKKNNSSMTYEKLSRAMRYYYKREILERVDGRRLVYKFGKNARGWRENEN", "summary_of_the_method": "as §1"}, "[5]": {"molecular_target": "SPIB (Homo sapiens, UniProt Q01892 1-262)", "sequence (Q01892 whole entry)": "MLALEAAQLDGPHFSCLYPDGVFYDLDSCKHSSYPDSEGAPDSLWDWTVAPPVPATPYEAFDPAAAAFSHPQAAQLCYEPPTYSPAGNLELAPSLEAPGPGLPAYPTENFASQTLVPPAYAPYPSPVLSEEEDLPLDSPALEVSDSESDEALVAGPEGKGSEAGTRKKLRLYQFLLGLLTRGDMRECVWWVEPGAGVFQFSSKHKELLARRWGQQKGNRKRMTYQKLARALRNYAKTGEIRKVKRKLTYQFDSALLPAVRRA", "summary_of_the_method": "as §1"}, "[6]": {"molecular_target": "T4, FEV (Homo sapiens, UniProt Q99581 1-238)", "T4 sequence": "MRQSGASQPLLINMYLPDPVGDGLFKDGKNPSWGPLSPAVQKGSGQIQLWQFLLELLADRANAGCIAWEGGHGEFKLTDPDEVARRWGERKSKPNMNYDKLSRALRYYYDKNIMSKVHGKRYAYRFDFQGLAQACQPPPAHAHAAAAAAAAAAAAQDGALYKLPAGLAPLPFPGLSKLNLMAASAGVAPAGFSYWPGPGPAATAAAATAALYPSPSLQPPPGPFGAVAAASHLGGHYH", "summary_of_the_method": "as §1"}, "[7]": {"molecular_target": "ETV5 (Homo sapiens, UniProt P41161 1-510)", "sequence (P41161 whole entry)": "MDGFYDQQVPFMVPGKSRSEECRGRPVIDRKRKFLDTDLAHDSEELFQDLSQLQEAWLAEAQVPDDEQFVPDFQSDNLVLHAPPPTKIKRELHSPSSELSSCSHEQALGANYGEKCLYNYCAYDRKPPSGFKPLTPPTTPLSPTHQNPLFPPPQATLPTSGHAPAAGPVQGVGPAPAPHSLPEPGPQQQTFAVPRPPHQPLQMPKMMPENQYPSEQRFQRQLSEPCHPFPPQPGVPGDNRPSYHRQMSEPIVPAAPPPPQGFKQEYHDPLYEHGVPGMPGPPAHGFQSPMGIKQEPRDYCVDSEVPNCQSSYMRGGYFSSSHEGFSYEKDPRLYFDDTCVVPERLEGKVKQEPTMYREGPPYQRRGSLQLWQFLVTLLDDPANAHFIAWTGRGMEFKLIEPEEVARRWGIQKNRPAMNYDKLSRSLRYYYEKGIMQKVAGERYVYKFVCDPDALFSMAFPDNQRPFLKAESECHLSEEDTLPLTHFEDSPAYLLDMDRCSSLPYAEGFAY", "summary_of_the_method": "as §1"}, "[8]": {"molecular_target": "T5, ELK4 (Homo sapiens, UniProt P28324-2 1-405)", "T5 sequence": "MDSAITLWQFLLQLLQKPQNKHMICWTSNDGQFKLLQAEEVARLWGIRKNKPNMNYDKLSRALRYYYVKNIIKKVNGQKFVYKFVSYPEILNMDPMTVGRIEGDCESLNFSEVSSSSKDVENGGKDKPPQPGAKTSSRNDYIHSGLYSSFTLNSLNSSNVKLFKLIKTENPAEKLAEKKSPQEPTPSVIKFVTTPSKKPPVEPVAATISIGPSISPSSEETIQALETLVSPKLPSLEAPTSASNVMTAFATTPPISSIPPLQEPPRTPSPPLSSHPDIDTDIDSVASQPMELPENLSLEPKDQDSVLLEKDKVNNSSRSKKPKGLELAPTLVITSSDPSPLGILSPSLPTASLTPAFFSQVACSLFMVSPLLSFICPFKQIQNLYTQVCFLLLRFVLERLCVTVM", "summary_of_the_method": "as §1"}, "[9]": {"molecular_target": "T6, ETV2 (Homo sapiens, UniProt O00321 1-342)", "T6 sequence": "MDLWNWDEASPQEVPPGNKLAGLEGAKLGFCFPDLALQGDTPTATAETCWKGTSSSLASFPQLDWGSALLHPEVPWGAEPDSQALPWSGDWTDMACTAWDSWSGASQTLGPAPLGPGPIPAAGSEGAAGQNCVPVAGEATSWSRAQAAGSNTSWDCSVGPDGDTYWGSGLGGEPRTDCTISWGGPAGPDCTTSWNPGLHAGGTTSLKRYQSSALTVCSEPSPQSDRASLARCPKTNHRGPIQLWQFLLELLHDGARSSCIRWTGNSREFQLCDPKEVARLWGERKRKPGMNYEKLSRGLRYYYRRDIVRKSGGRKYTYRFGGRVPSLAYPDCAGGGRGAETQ", "summary_of_the_method": "as §1"}, "[10]": {"molecular_target": "ETV1 (Homo sapiens, UniProt P50549 1-477)", "sequence (P50549 whole entry)": "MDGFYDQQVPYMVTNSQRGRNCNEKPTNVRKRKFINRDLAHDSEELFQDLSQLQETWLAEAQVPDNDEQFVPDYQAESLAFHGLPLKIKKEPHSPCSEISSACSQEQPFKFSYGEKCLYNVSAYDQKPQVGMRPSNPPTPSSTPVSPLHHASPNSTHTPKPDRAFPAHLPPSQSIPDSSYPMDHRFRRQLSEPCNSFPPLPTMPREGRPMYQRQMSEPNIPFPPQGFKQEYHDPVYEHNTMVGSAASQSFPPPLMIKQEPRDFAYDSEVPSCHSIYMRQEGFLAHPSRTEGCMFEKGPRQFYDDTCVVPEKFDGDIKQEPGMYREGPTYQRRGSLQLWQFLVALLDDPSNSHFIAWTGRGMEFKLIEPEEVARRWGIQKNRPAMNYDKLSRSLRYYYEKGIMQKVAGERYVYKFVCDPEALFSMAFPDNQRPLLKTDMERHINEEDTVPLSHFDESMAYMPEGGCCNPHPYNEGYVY", "summary_of_the_method": "as §1"}, "[11]": {"molecular_target": "T7, ERF (Homo sapiens, UniProt P50548 1-548)", "T7 sequence": "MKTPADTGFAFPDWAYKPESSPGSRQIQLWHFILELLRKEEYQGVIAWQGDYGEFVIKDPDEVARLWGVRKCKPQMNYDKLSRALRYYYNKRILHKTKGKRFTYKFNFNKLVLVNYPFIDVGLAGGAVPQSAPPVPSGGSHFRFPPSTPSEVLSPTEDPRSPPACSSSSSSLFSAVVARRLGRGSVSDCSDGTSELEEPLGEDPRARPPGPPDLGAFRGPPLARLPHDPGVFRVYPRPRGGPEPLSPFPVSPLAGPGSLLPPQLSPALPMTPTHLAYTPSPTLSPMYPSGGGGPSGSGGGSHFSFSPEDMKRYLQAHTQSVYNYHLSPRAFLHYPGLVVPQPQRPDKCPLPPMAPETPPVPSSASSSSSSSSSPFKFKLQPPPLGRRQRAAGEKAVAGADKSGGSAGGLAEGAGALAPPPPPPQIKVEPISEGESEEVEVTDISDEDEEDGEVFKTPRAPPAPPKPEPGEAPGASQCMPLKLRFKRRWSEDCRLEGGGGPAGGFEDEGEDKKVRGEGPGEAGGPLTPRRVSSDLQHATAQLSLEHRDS", "summary_of_the_method": "as §1"}, "[12]": {"molecular_target": "T8, ETV3L (Homo sapiens, UniProt Q6ZN32 1-361)", "T8 sequence": "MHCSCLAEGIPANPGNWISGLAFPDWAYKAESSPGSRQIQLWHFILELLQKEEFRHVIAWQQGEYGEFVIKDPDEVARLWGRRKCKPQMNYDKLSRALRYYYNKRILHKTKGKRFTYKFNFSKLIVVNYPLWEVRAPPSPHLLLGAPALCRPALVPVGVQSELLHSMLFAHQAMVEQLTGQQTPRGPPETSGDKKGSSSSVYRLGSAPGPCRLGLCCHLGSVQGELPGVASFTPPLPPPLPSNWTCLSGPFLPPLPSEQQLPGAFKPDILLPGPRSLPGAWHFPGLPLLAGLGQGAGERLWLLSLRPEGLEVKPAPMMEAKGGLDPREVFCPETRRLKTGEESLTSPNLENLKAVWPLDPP", "summary_of_the_method": "as §1"}, "[13]": {"molecular_target": "T9, ETS2 (Homo sapiens, UniProt P15036 1-469)", "T9 sequence": "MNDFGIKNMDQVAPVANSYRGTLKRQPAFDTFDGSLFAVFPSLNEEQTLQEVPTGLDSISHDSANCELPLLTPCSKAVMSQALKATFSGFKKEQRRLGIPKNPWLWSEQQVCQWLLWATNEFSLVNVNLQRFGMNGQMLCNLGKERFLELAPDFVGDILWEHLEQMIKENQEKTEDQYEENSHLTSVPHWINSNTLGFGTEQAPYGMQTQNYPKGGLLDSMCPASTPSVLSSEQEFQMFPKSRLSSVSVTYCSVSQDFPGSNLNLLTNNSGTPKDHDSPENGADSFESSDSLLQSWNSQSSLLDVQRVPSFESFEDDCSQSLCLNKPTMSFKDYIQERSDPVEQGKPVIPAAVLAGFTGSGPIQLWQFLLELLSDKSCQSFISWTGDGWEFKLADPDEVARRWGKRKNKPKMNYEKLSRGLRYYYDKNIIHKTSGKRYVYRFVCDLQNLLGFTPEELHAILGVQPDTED", "summary_of_the_method": "as §1"}, "[14]": {"molecular_target": "T10, SPDEF (Homo sapiens, UniProt O95238 1-335)", "T10 sequence": "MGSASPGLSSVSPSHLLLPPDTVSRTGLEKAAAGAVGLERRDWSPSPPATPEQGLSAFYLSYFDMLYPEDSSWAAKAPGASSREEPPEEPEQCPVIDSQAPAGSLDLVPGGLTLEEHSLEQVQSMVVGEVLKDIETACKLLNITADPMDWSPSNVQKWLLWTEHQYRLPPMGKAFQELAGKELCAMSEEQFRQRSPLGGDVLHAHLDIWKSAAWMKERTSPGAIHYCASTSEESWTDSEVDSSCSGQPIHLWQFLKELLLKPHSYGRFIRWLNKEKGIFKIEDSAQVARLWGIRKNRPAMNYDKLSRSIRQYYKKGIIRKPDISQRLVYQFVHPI", "summary_of_the_method": "as §1"}, "[15]": {"molecular_target": "T11, ETV3 (Homo sapiens, UniProt P41162-2 1-143)", "T11 sequence": "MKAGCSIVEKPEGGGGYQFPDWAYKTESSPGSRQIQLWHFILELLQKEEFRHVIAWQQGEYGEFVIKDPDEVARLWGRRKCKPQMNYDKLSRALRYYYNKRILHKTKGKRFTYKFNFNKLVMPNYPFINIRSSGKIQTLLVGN", "summary_of_the_method": "as §1"}, "[16]": {"molecular_target": "ETV6 (Homo sapiens, UniProt P41212 1-452)", "sequence (P41212 whole entry)": "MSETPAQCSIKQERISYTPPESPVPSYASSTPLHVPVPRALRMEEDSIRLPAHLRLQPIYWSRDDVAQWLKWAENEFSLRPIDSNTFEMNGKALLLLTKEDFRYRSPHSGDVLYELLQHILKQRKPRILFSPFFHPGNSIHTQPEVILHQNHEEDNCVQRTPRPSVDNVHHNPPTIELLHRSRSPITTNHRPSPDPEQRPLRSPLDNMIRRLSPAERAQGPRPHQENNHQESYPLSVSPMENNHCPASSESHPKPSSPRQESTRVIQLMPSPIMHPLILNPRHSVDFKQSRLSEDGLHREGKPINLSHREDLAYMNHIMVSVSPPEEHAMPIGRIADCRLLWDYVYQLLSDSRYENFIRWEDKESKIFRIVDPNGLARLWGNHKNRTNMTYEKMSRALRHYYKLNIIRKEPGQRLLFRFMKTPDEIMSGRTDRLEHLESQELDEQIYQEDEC", "summary_of_the_method": "as §1"}}, "data": [{"sequence": "CGACTG", "values": [{"measurement": "binding signal", "setting": "[1]", "result": "1.13 fold enrichment (6-mer frequency, TF over GST control)"}, {"measurement": "binding signal", "setting": "[2]", "result": "1.05 fold enrichment (6-mer frequency, TF over GST control)"}, {"measurement": "binding signal", "setting": "[3]", "result": "1.08 fold enrichment (6-mer frequency, TF over GST control)"}, {"measurement": "binding signal", "setting": "[4]", "result": "1.02 fold enrichment (6-mer frequency, TF over GST control)"}, {"measurement": "binding signal", "setting": "[5]", "result": "1.05 fold enrichment (6-mer frequency, TF over GST control)"}, {"measurement": "binding signal", "setting": "[6]", "result": "1.1 fold enrichment (6-mer frequency, TF over GST control)"}, {"measurement": "binding signal", "setting": "[7]", "result": "1.06 fold enrichment (6-mer frequency, TF over GST control)"}, {"measurement": "binding signal", "setting": "[8]", "result": "1.22 fold enrichment (6-mer frequency, TF over GST control)"}, {"measurement": "binding signal", "setting": "[9]", "result": "1.19 fold enrichment (6-mer frequency, TF over GST control)"}, {"measurement": "binding signal", "setting": "[10]", "result": "1.13 fold enrichment (6-mer frequency, TF over GST control)"}, {"measurement": "binding signal", "setting": "[11]", "result": "1.17 fold enrichment (6-mer frequency, TF over GST control)"}, {"measurement": "binding signal", "setting": "[12]", "result": "1.07 fold enrichment (6-mer frequency, TF over GST control)"}, {"measurement": "binding signal", "setting": "[13]", "result": "1.08 fold enrichment (6-mer frequency, TF over GST control)"}, {"measurement": "binding signal", "setting": "[14]", "result": "1.06 fold enrichment (6-mer frequency, TF over GST control)"}, {"measurement": "binding signal", "setting": "[15]", "result": "1.05 fold enrichment (6-mer frequency, TF over GST control)"}, {"measurement": "binding signal", "setting": "[16]", "result": "1.02 fold enrichment (6-mer frequency, TF over GST control)"}]}]}
